CHT block: human CHT choline transport inhibition; hit rate 0.86% among 310,000; CHT-expressing cells, membrane potential dye, choline response; stronger effect = lower value; B-score at 10 µM; AID 488975;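 active means B-score over 3 SD under the library average, and starting fluorescence ratio not unusually high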;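 further: choline stimulus applied at its EC90 after an EC20 pre-addition; B-score computed on integrated fluorescence ratio after choline addition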
Target sequence (Q9GZV3 whole entry, looked up): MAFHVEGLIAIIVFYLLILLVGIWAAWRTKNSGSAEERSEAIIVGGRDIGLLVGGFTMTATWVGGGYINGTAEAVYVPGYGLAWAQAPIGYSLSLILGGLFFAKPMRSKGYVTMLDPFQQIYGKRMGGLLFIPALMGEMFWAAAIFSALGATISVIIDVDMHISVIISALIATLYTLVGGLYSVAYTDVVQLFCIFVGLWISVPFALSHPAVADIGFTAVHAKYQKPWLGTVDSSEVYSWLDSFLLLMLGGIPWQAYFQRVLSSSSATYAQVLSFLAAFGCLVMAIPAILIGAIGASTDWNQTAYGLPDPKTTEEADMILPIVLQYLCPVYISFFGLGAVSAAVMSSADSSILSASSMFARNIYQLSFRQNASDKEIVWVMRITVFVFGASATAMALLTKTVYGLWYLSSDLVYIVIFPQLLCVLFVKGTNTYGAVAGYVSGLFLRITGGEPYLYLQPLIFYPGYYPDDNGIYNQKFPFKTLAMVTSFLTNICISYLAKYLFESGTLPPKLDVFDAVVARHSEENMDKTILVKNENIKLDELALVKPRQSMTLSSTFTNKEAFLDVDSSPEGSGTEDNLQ
CHT allo act: human CHT allosteric activation. Q9GZV3. CHT-expressing cells, membrane potential dye, choline EC20; stronger effect = higher value; LV-AA mutant CHT in HEK293 cells. B-score at 10 µM. hit rate 0.49% among 310,000. AID 488977;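 active means initial fluorescence not abnormally high and integrated response B-score, plate-corrected, over 3 SD above library mean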
IDE inh: inhibits human insulin-degrading enzyme in HEK cells; P14735; FAbetaB cleavage, fluorescence polarization; inhibition, % at 5.59 µM; hit rate 0.41% among 320,000;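 active means percent inhibition above the average of all tested compounds plus 3 SD, set per screening campaign, cut at about 16% in these data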;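 further: IDE supplied by intact live HEK cells; FP after avidin binding of uncleaved biotin substrate so inhibition keeps polarization high; 0% = DMSO wells and 100% = 60 µM reference IDE inhibitor Ii1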
TMEM16A act: mouse TMEM16A channel activation, primary screen; hit rate 0.3% among 340,000; Q8BHY3; B-score at 10 µM; HEK293 TMEM16A/YFP-H148Q/I152L, iodide quench fluorescence; stronger effect = lower value; AID 623877;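 active means fluorescence-ratio B-score plate-corrected deviation score at least 3 library SD below zero, with starting fluorescence score within 5 deviations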;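 further: channel opened by trigger with iodide after compound preincubation; score built on the fluorescence ratio of max minus min over baseline; more negative score means more quench and so TMEM16A activation or potentiation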
IDE act: IDE (human) activation, cell-based; activation, % at 5.96 µM; HEK cells, FAbeta-B cleavage, fluorescence polarization; 0% vehicle, 100% cell-free pure enzyme wells; hit rate 0.073% among 340,000;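 active means activation above the mean of all tested compounds plus 3 SD, set per screening campaign, cut at about 17% in these data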
TMEM16A inh: mouse TMEM16A channel inhibition, primary screen; Q8BHY3; HEK293 TMEM16A/YFP iodide influx fluorescence, ionomycin; normalized B-score (activity score, 25-100; higher = stronger inhibition) at 10 µM; hit rate 1.2% among 310,000;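 active means ratio plate-corrected score three or more library SD toward inhibition, starting fluorescence score within five deviations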;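 further: score derived from kinetic fluorescence span divided by baseline fluorescence per well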
TMEM16A reconf: TMEM16A (mouse) chloride channel inhibition, re-confirmation; shares compounds with TMEM16A inh; HEK293 TMEM16A/YFP-H148Q, iodide quench fluorescence; ionomycin added to raise cell calcium; inhibition, % at 10 µM; hit rate 39% among 2,300;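 active means mean duplicate percent inhibition, scaled so buffer wells are 0 and the reference blocker 100, over three buffer SD above buffer mean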
TMEM16A Ca cntr: alters calcium mobilization in TMEM16A HEK293 cells, counter-screen | shares compounds with TMEM16A inh | TMEM16A/YFP HEK293, Fluo4 calcium mobilization | calcium response (% of ionomycin), % at 10 µM | hit rate 2% among 2,300;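 active means duplicate-averaged calcium signal over 20% of the ionomycin maximum, relative to buffer baseline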;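 further: each well's signal is peak minus trough fluorescence divided by its pre-addition baseline; 0% = buffer wells and 100% = ionomycin wells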
YFP-HEK293 quench: parental YFP-HEK293 iodide quench counter-screen activity | shares compounds with TMEM16A inh | ionomycin | YFP ratio F(max-min)/F0 at 10 µM | 2,300 tested, under 10 active | AID 652233;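 active means yellow fluorescent protein signal ratio exceeding the buffer control mean by over 5 SD of those controls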;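 further: ratio is mean of duplicate wells from kinetic YFP trace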
ClC-1 rat inh: blocks the rat ClC-1 voltage-dependent chloride channel. CHO ClC-1-YFP, iodide influx fluorescence quench; iodide control reads 0, buffer control 100. 2,300 tested, under 10 active. ratio percent, % at 10 µM. shares compounds with TMEM16A inh;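 active means duplicate-mean ratio percent above the mean of iodide-only control wells, which defines zero, plus 5 of their SD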;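 further: higher percent means stronger block of ClC-1 iodide influx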
Starred values were filed as active, the others as inactive; i = inactive; nt = no result given. The list is not random: actives were taken first. Their share in the collection is about 2.7%.

SMILES | CHT block | CHT allo act | IDE inh | TMEM16A act | IDE act | TMEM16A inh | TMEM16A reconf | TMEM16A Ca cntr | YFP-HEK293 quench | ClC-1 rat inh
CCOC(=O)c1sc(NC(=O)c2ccncc2)c(C#N)c1C | i | i | 3.6 | i | -6.0 | 25* | 35.0%* | i | -1.09 | -23.0
Cc1cc(Cl)ccc1OCCCC(=O)Nc1cccnc1 | i | i | -2.0 | i | 0.2 | 25* | 22.0%* | i | -0.86 | -1.5
CCNC(=O)C1CC(=O)N(c2ccc(Br)cc2)C1 (centres undefined) | i | i | -2.5 | i | -4.2 | i | i | i | -0.966 | -4.0
O=C(Nc1ccccc1N1CCN(C(=O)c2ccccc2)CC1)c1ccc(Br)o1 | i | i | 7.2 | i | -10.4 | i | nt | nt | nt | nt
COC(=O)Nc1ccc(S(=O)(=O)N2CCC(Cc3ccccc3)CC2)cc1 | i | i | 3.6 | i | 5.5 | 100* | i | i | -1.09 | -7.0
CCCCN(Cc1cc2cc(OC)ccc2[nH]c1=O)S(=O)(=O)c1ccc(C)cc1 | i | i | 1.9 | i | -1.4 | 25* | 29.0%* | i | -0.637 | -18.0
COc1ccc(C(=O)N/C(=C\c2cn(S(=O)(=O)N(C)C)c3ccccc23)C(=O)N2CCN(C)CC2)cc1 | i | i | 6.7 | i | 2.2 | i | nt | nt | nt | nt
CCCn1c(SCC(=O)N2CCCCC2)nc2c1c(=O)n(C)c(=O)n2C | i | i | 2.5 | i | 0.6 | i | nt | nt | nt | nt
Cc1cccc(NC(=O)N2CCC(C(=O)c3ccc(F)cc3)CC2)c1 | i | i | 3.7 | i | 3.0 | i | nt | nt | nt | nt
Cn1cccc1C1C=C(c2ccc(C(C)(C)C)cc2)Nc2ncnn21 (centres undefined) | i | i | 1.4 | i | -4.8 | 100* | 49.5%* | i | -0.852 | -8.5
CCN(CC)CCNC(=O)CS(=O)Cc1nc(-c2ccc(C)cc2)oc1C (centres undefined) | i | i | -0.5 | i | 2.1 | i | i | i | -0.919 | -8.0
CCOC(=O)c1cnc(-n2nc(C)cc2C)nc1NCCO | i | i | -6.7 | i | 0.6 | i | nt | nt | nt | nt
CCOc1ccc2nc(NC(=O)CN3C(=O)NC4(CCCC4)C3=O)sc2c1 | i | i | 0.5 | i | 2.7 | i | nt | nt | nt | nt
COc1ccc(NC(=O)c2cc3ccc(O)cc3o/c2=N\O)cc1 | i | i | 4.9 | i | -2.9 | i | nt | nt | nt | nt
CCOC(=O)c1cc(C)n(Cc2cccc(OC)c2OC)c1C | i | i | -3.1 | i | 2.5 | 25* | 29.0%* | i | -0.903 | -14.0
CCN(CC)S(=O)(=O)c1cccc(C(=O)OCC(=O)c2ccc3c(c2)NC(=O)CO3)c1 | i | i | -1.4 | i | 0.0 | 25* | i | i | -1.11 | -2.5
CN(C)S(=O)(=O)c1ccc2c(c1)C(=NNC(N)=O)c1cc(S(=O)(=O)N(C)C)ccc1-2 | i | i | nt | i | -0.1 | i | nt | nt | nt | nt
COCCN1CCN(c2cc(-c3ccccc3)nc3cc(-c4cccc(F)c4)nn23)CC1 | i | i | 3.9 | i | 3.4 | 100* | i | i | -1.12 | -9.0
COc1ccc(-n2cnnc2SCC(=O)Nc2cccc(S(=O)(=O)N3CCCCC3)c2)cc1 | i | i | 8.0 | i | 2.1 | i | nt | nt | nt | nt
Cc1sc2ncn(CC(=O)OCC(=O)NC(C)(C)C)c(=O)c2c1C | i | i | 2.6 | nt | 3.3 | i | i | i | -1.06 | -5.0
Cc1noc(C)c1COC(=O)c1cccc(S(=O)(=O)N2c3ccccc3CC2C)c1 (centres undefined) | i | i | 1.8 | i | -1.9 | 100* | 25.0%* | i | -1.03 | -18.5
O=[N+]([O-])c1cc(C(F)(F)F)ccc1NCCc1c[nH]c2ccc(O)cc12 | i | i | -0.3 | i | 4.2 | 25* | i | i | -1.04 | -11.0
O=C(NCc1ccccc1C(F)(F)F)C1CC(O)CN1C(=O)Nc1ccccc1 (centres undefined) | i | i | 0.8 | i | 3.6 | i | i | i | -0.847 | -8.5
Cc1ccc(NC(=S)NNC(=O)c2ccc(N3CCOCC3)c([N+](=O)[O-])c2)cc1Cl | i | i | -1.0 | i | 4.8 | 25* | 26.0%* | i | -1.14 | -6.5
Nn1c(SCC(=O)Nc2ccccc2Br)nnc1-c1ccco1 | i | i | 0.8 | i | -0.2 | i | nt | nt | nt | nt
SMILES | CHT block | CHT allo act | IDE inh | TMEM16A act | IDE act | TMEM16A inh | TMEM16A reconf | TMEM16A Ca cntr | YFP-HEK293 quench | ClC-1 rat inh
FC(F)C(F)(F)c1cc(-c2ccc(Cl)cc2)n[nH]1 | i | i | -2.9 | i | nt | 100* | 97.0%* | i | -0.938 | -27.5
Nc1nc(CN2CCN(c3ccccc3)CC2)nc(Nc2ccc(Cl)cc2)n1 | i | i | -7.2 | i | 3.3 | 25* | i | i | -1.13 | -2.0
CN(Cc1ccccc1)C(=O)c1cccc(NC(=O)Cc2cccc([N+](=O)[O-])c2)c1 | nt | nt | -0.8 | i | 5.2 | nt | nt | nt | nt | nt
CC1CCN(C(=O)c2cc(-c3ccc4c(c3)OCO4)on2)CC1 | i | i | 4.6 | i | 0.1 | i | i | i | -0.94 | 2.0
O=C(CCC(=O)Nc1ccccc1Cl)NNC(=O)NC1CCCCC1 | i | i | 3.6 | i | 10.9 | i | nt | nt | nt | nt
COc1ccc(CCN2C(=O)CSC2c2ccc(OC)c(OC)c2)cc1OC (centres undefined) | i | i | 2.8 | i | 4.5 | i | nt | nt | nt | nt
CCOC(=O)c1sc(NC(=O)CSc2nc3c(cc2C#N)CCCCCC3)c(C#N)c1C | i | i | 5.7 | i | 5.9 | 100* | i | i | -1.45 | -5.5
Nc1ccc(CCS(N)(=O)=O)cc1 | i | i | 3.9 | i | 1.9 | 25* | i | i | -0.891 | -2.0
CCOC(=O)C1CCCN(C(=O)CSc2nnnn2C)C1 (centres undefined) | nt | nt | 1.8 | i | 0.9 | nt | nt | nt | nt | nt

Screens: PubChem BioAssay, several laboratories
